From PubChem BioAssay (Tox21)
“And” between values parts separate entries of the source, which are not always exact repeats. Equal entries are not always repeated. Records with an inconclusive call do not appear. Where a call stands in place of a potency, no number is given. The source holds several records for some structures; these can differ, active in one and inactive in another. The source made the active and inactive calls. Unless noted, calls come from the whole dose curve; as a rule, active = well fitted curve in the direction sought with a large enough effect in the repeat runs; inconclusive = weak or mixed curves; inactive = no such curve, though single readings can be large; an effect the other way counts as inactive or inconclusive.

How the values were obtained:
[1] = molecular target: Progesterone receptor (Homo sapiens) (UniProt P06401); experiment: qHTS assay to identify small molecule agonists of the progesterone receptor (PR) signaling pathway (AID 1346784; calls by dose curve; note: nearly all actives have a fitted effect of over 30% in size); conditions: PR-UAS-bla HEK293T, beta-lactamase FRET ratio, 16 h; series mostly up to 92.4 µM
Progesterone receptor (Homo sapiens), sequence (P06401 whole entry, looked up): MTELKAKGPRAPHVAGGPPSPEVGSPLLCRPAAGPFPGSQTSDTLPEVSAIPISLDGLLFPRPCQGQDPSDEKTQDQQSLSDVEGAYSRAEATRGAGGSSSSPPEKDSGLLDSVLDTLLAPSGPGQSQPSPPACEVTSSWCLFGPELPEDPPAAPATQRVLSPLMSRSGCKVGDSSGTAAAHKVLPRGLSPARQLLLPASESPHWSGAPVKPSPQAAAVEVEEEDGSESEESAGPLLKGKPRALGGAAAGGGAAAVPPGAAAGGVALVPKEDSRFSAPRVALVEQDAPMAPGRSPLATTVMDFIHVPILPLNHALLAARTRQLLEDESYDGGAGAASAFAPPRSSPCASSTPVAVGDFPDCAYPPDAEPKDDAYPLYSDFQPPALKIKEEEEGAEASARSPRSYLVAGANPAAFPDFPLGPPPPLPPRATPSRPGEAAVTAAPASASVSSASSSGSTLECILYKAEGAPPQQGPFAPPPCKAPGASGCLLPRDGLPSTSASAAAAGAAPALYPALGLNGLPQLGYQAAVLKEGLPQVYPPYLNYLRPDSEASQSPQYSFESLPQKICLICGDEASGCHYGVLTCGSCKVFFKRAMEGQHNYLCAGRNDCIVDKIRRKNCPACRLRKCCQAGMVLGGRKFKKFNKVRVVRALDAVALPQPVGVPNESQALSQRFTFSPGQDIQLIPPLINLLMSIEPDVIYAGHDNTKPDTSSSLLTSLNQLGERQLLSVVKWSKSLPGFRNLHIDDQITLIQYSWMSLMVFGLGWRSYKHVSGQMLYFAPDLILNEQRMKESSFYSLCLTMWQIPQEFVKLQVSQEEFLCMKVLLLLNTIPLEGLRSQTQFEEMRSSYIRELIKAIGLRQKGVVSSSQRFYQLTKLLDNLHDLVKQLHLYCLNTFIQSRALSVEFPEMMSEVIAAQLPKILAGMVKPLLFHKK
Outline: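 HEK 293T PR-UAS-bla reporter cells, 2% charcoal-stripped FBS; 6 hr settle at 37C/5% CO2, compound (DMSO) 16 hr, LiveBLAzer B/G FRET substrate 2 hr RT, fluorescence intensity read.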

[2] = molecular target: Progesterone receptor (Homo sapiens) (UniProt P06401); experiment: qHTS assay to identify small molecule antagonists of the progesterone receptor (PR) signaling pathway (AID 1346795; active = well fitted inhibition curve with a large enough effect in the signal ratio in the repeat runs, not every such curve was filed as active; the % refers to the signal ratio; note: potency is the fitted concentration of half-maximal effect); conditions: PR-UAS-bla HEK293T, beta-lactamase FRET ratio, 16 h; series mostly up to 92.4 µM
Outline: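 Beta-lactamase reporter, HEK293T PR-UAS-bla line; 2% charcoal-stripped FBS; 6 hr pre-incubation, 37C/5% CO2. Compound + R5020 1 nM final, 16 hr. LiveBLAzer B/G FRET substrate, 2 hr RT; fluorescence intensity read.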

[3] = qHTS assay to identify small molecule agonists of the TGF-beta/Smad signaling pathway (AID 1346859; active = well fitted activation curve with a large enough effect in the signal ratio in the repeat runs, not every such curve was filed as active; the % refers to the signal ratio); conditions: SBE-bla HEK293T, TGF-beta/Smad beta-lactamase reporter, 5 h; series mostly up to 76.8 µM
Outline: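 Read-out: fluorescence at 460 and 530 nm (405 nm excitation) after a 2 hr room-temperature incubation with beta-lactamase FRET substrate. SBE-bla HEK 293T cells had been treated with test compounds for 5 hr at 37 C.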

[4] = qHTS assay to identify small molecule agonists of the estrogen receptor alpha (ER-alpha) signaling pathway in the presence of an antagonist - cell viability counter screen (AID 1259386); conditions: VM7Luc4E2 viability, CellTiter-Fluor fluorescence, 22 h; series mostly up to 92.4 µM;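 note: cells exposed to compounds for 22 h at 37 °C before the viability read; nearly all actives have a fitted effect of over 30% in size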; note: potency is the fitted concentration of half-maximal effect
Outline: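 Read-out: CellTiter-Fluor fluorescence after 1hr reagent incubation, measured in the same wells as the luciferase readout. VM7Luc4E2 cells were exposed to 15 compound concentrations with 10.0nM ICI-182,780 for 22hr at 37C.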

[5] = qHTS assay to identify small molecule antagonists of the progesterone receptor (PR) signaling pathway - cell viability counter screen (AID 1346798); conditions: PR-UAS-bla HEK293T viability, CellTiter-Glo luminescence, 16 h; series mostly up to 92.4 µM; note: nearly all actives have a fitted effect of over 50% in size; note: potency is the fitted concentration of half-maximal effect
Outline: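 Luminescence readout (CellTiter-Glo, 30 min, RT) of viability in PR-UAS-bla HEK293T cells exposed to compound and R5020 agonist for 16 hr at 37C, 5% CO2; run in the same wells as the beta-lactamase reporter read.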

[6] = qHTS assay to identify small molecule agonists of the progesterone receptor (PR) signaling pathway - cell viability counter screen (AID 1346799; calls by dose curve; note: nearly all actives have a fitted effect of over 45% in size; note: potency is the fitted concentration of half-maximal effect); conditions: PR-UAS-bla HEK293T viability, CellTiter-Glo luminescence, 16 h; series mostly up to 92.4 µM
Outline: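 HEK293T PR-UAS-bla, 3,000 cells/well, 2% charcoal-stripped FBS; 6 h settle, compound 16 h at 37C/5% CO2; LiveBLAzer 2 h RT, then CellTiter-Glo 30 min RT, luminescence read.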

[7] = qHTS assay to identify small molecule antagonists of the TGF-beta/Smad signaling pathway - cell viability counter screen (AID 1346824); conditions: SBE-bla HEK293T viability, CellTiter-Glo luminescence; series mostly up to 76.8 µM; note: nearly all actives have a fitted effect of over 50% in size; note: potency is the fitted concentration of half-maximal effect
Outline: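 SBE-bla HEK 293T cells, incubated overnight, then compound plus 0.25 ng/mL TGF-beta1 (stock added) for 5 hr at 37 C. Viability was read in the same wells by CellTiter-Glo luminescence after 30 min at room temperature.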

[8] = qHTS assay to identify small molecule agonists of the TGF-beta/Smad signaling pathway - cell viability counter screen (AID 1346829); conditions: SBE-bla HEK293T viability, CellTiter-Glo luminescence, 5 h; series mostly up to 76.8 µM; note: nearly all actives have a fitted effect of over 45% in size; note: potency is the fitted concentration of half-maximal effect
Outline: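 HEK 293T SBE-bla line, 5 hr compound exposure at 37 C, multiplexed CellTiter-Glo viability read by luminescence.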

[9] = molecular target: Thyrotropin-releasing hormone receptor (Homo sapiens) (UniProt P34981); experiment: qHTS assay to identify small molecule antagonists of the thyrotropin-releasing hormone receptor (TRHR) signaling pathway (AID 1346877; active = well fitted inhibition curve with a large enough effect in the repeat runs, not every such curve was filed as active); conditions: TRHR-HEK293, TRH-induced calcium fluorescence, antagonist mode; series mostly up to 51.3 µM
Thyrotropin-releasing hormone receptor (Homo sapiens), sequence (P34981 whole entry, looked up): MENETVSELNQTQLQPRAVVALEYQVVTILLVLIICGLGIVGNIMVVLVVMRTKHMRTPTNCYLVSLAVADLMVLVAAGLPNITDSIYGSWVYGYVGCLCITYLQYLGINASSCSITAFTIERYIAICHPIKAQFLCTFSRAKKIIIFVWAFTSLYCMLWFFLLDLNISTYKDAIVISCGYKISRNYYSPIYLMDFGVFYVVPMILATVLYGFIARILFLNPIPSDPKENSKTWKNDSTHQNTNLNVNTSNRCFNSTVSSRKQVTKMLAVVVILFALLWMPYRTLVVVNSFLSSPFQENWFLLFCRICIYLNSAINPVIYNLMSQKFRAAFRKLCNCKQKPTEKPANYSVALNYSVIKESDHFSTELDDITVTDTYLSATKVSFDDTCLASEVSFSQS
Outline: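 HEK293/TRHR cells, 18 h, 37 °C; Ca2+ dye 2 h; cpd 5 min RT; TRH 1 nM final; fluorescence read 3 min, 1 s intervals; 15 concs, triplicate.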

[10] = molecular target: Thyrotropin-releasing hormone receptor (Homo sapiens) (UniProt P34981); experiment: qHTS assay to identify small molecule agonists of the thyrotropin-releasing hormone receptor (TRHR) signaling pathway (AID 1346891; calls by dose curve;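 note: HEK293 cells expressing TRHR with calcium dye readout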); conditions: TRHR-HEK293 calcium fluorescence, agonist mode; series mostly up to 57.6 µM
Outline: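 HEK293/TRHR cells, 1500 per well, 18 h 37 °C; Ca dye 2 h 37 °C; pin-tool compound addition (agonist mode); kinetic fluorescence 3 min, 1 s reads; 15 concentrations, triplicate.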

Row | Compound | Potency [1] | Potency [2] | Potency [3] | Potency [4] | Potency [5] | Potency [6] | Potency [7] | Potency [8] | Potency [9] | Potency [10]
1 | CCCCCCCCCCCCn1cc[n+](C)c1 | inactive | 27.5 µM (active) [middle of 4 runs] | inactive | – | – | – | – | – | – | –
2 | Nc1ccc(Cl)cc1 | inactive | – | inactive | inactive | inactive | inactive | inactive | inactive | inactive | inactive
3 | N#CS | inactive | inactive | inactive | inactive | inactive | inactive | inactive | inactive | inactive | inactive
4 | C=CCOC(Cn1ccnc1)c1ccc(Cl)cc1Cl (stereo not drawn) | inactive | 6.13 µM (active) and 6.68 µM (active) | inactive | inactive | 24.4 µM (active) and 15.4 µM (active) and 11.9 µM (active) | 27.4 µM (active) and 21.7 µM (active) and 18.8 µM (active) | inactive | inactive | inactive | inactive
5 | CCCCCCCCCCCCCC[P+](CCCCCC)(CCCCCC)CCCCCC | inactive | inactive | inactive | 9.73 µM (active) and 21.9 µM (active) and 6.85 µM (active) | 30.8 µM (active) | – | – | 15.6 µM (active) and 24.7 µM (active) and inactive | – | –
6 | CC[n+]1ccccc1 | inactive | inactive | inactive | inactive and 42.9 µM (active) | – | inactive and 48.2 µM (active) | inactive | inactive | – | –
7 | CC(=O)[O][Hg][c]1ccccc1 | – | 2.15 µM (active) | – | 7.63 µM (active) and 13.7 µM (active) and 26.6 µM (active) | 4.81 µM (active) and 3.86 µM (active) and 5.31 µM (active) | 5.4 µM (active) and 5.45 µM (active) and 5.96 µM (active) | 7.69 µM (active) and 8.71 µM (active) and 10.7 µM (active) | 8.63 µM (active) and 7.76 µM (active) and 9.52 µM (active) | – | –
8 | Oc1cccc2cccnc12 | inactive | 4.6 µM (active) and inactive | inactive | inactive | – | 770 nM (active) and inactive | inactive | inactive | – | –
9 | COP(=O)(OC)C(O)C(Cl)(Cl)Cl (stereo not drawn) | inactive | – | inactive | inactive | inactive | inactive | inactive | inactive | inactive | inactive
10 | Oc1ccccc1-c1ccccc1 | inactive | inactive | inactive | inactive | inactive | inactive | inactive | inactive | inactive | inactive
11 | O=P1(N(CCCl)CCCl)NCCCO1 (stereo not drawn) | inactive | inactive | inactive | inactive | inactive | inactive | inactive | inactive | inactive | inactive
12 | COc1ccccc1N | inactive | inactive | inactive | inactive | inactive | inactive | inactive | inactive | inactive | inactive
13 | CCCCn1cc[n+](C)c1 | – | – | inactive | inactive | inactive | inactive | inactive | inactive | – | –
